Here are results for 40 molecules from PubChem BioAssay (Tox21).

Molecules are shown by their SMILES. Inconclusive results are not listed. Calls of active or inactive are those of the source. The call rests on the fitted dose curve; in most records, active means well fitted activation curve with a large enough effect in the repeat runs; inconclusive means weak or mixed curves; inactive means no such curve, though single readings can be large or run the other way.
On the % scale 0 is the no-effect control and ±100 the full control effect; potency means the concentration at half of the fitted maximal effect.

Aryl hydrocarbon receptor (Homo sapiens), sequence (P35869 whole entry, looked up): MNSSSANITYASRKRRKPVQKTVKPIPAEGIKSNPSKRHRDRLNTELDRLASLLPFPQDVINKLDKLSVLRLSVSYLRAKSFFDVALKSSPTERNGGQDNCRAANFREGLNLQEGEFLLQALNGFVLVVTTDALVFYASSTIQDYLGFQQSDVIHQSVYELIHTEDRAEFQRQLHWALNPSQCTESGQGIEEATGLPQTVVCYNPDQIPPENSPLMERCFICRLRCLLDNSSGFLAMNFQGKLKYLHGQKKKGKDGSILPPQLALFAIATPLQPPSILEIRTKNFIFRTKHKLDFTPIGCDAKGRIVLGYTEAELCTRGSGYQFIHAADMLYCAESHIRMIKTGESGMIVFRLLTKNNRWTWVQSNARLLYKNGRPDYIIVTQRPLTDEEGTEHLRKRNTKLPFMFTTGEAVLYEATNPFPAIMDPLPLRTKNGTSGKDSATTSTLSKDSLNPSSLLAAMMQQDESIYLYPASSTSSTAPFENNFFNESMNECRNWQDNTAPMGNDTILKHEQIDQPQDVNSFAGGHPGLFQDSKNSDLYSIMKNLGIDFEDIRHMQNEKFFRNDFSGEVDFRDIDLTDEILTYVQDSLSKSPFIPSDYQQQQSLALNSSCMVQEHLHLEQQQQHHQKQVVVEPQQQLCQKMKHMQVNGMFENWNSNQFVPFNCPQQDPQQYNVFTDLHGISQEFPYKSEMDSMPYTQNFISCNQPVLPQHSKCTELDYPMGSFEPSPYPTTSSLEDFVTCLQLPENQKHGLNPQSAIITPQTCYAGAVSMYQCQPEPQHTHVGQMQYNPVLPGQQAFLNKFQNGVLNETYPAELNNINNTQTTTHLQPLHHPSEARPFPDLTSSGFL

This test concerns the target Aryl hydrocarbon receptor (Homo sapiens) (UniProt P35869). Description: qHTS assay to identify small molecule that activate the aryl hydrocarbon receptor (AhR) signaling pathway (AID 743085). Further: nearly all actives have a fitted effect of over 15% in size.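 On activation: HG2L7.5c1 human HepG2 liver cells with stably integrated DRE-driven firefly reporter.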 The note with it: HepG2 AhR-luc (HG2L7.5c1), luciferase, 24 h; series mostly up to 70.3 µM; activation: at the top concentration. From the text: U.S. Tox21 Program National Center for Advancing Translational Sciences [NCATS] NIH Chemical Genomics Center [NCGC] U.S. Environmental Protection Agency [EPA] National Institutes of Environmental Health Sciences [NIEHS] National Toxicology Program [NTP] U.S. Food and Drug Administration [FDA] Tox21 Assay overview: The Aryl hydrocarbon Receptor (AhR), a member of the family of basic helix-loop-helix transcription factors, is crucial to adaptive responses to environmental changes. AhR mediates cellular responses to environmental pollutants such as aromatic hydrocarbons through induction of phase I and II enzymes but also interacts with other nuclear receptor signaling pathways. A cell based HepG2-AhR-luc assay (HG2L7.5c1 cell line, developed by Dr. Michael S. Denison, University of California at Davis, was used to assess the activation of AhR. HepG2 (human hepatocellular carcinoma) cells were stably transfected with an Ah receptor-responsive firefly luciferase reporter gene plasmid containing 20 dioxin responsive elements and luciferase reporter gene. Increased luciferase activity can be used to identify the compounds that induce AhR activation.
Tox21 Assay Protocol Summary: 4000 cells in 5 uL/well were dispensed into white wall/solid bottom 1536-well plates using a Multidrop Combi (Thermo Fisher Scientific Inc., Waltham, MA) dispenser. After the assay plates were incubated at 37C for 5 h, 23 nL of compound or DMSO vehicle was transferred to the assay plates by a pintool station (Kalypsys, San Diego, CA). The plates were incubated at 37C for 24 hr. After 1 ul/well of CellTiter-Fluor reagent (Promega, Madison, WI) was added into the assay plates using a Flying Reagent Dispenser (FRD) (Aurora Discovery, CA), the assay plates were incubated at 37C for 30 min. The fluorescence intensity in the plates was measured using a ViewLux plate reader (PerkinElmer, Shelton, CT), followed by the addition of 4 uL of ONE-Glo Luciferase Assay reagent (Promega) using an FRD (Aurora Discovery). After the assay plates were incubated at room temperature for 30 min, luminescence intensity was measured using a ViewLux plate reader (Perkin Elmer).
(qHTS replaces the single test concentration by a dilution series.)
Turning to `CCCSP(=O)(OCC)SCCC`, the “activation” value is 36.2% [at 95 µM] (inactive). For `C1CCC2CCCCC2C1` (stereo not given), the “activation” value was -2.25% [at 95 µM] (inactive). Regarding `Clc1ccc(-c2ccc(Cl)c(Cl)c2Cl)c(Cl)c1Cl`, the “activation” value was 0.166% (inactive). `O=C(CBr)c1ccc(O)cc1`: the “activation” value was 7% (inactive). As for `Cc1cc(C)c(C2=C(OC(=O)CC(C)(C)C)C3(CCCC3)OC2=O)c(C)c1`, the “activation” value was -0.289% [at 95 µM] (inactive). Regarding `Oc1cc(Cl)c(Cl)c(Cl)c1`, the “activation” value was -4.19% (inactive). `CNC(C)Cc1ccc2c(c1)OCO2` (stereo not given): the “activation” value is -2.95% [at 95 µM] (inactive). Regarding `Cc1cc(C(F)(C(F)(F)F)C(F)(F)F)ccc1NC(=O)c1cccc(I)c1C(=O)NC(C)(C)CS(C)(=O)=O`, the “activation” value was 2.61% (inactive). Turning to `ClCc1ccc(Cl)cc1Cl`, the “activation” value was -0.655% (inactive).

As for `CCN(CC)c1c([N+](=O)[O-])cc(C(F)(F)F)c(N)c1[N+](=O)[O-]`, the “activation” value was 7.41% (inactive). Take `CCCN(CCC)CCc1c[nH]c2ccccc12`: the “activation” value is 2.38% (inactive). Still for that read-out and setting: as for `[CH3][Hg][Cl]`, the figure is -1.63% (inactive).

`CC1CCC(C(C)C)C(OC(=O)c2ccccc2N)C1` (stereo not given): the Potency entry was “inactive”. For `CC1(C)[C@H](C(=O)O[C@H](C#N)c2cccc(Oc3ccccc3)c2)[C@@H]1/C=C(\Cl)C(F)(F)F`, the “activation” value was -1.33% (inactive).

Consider `COP(=O)(OC)SCn1c(=O)oc2cc(Cl)cnc21`, for which the Potency was 43.3 µM (active). As to `N#C/C=C/C#N`, the “activation” value was -1.13% [at 95 µM] (inactive). Still for that read-out and setting: as for `CN(C)CCc1c[nH]c2cccc(O)c12`, the figure is -0.304% (inactive). On to `O=C(NC(=O)c1c(F)cccc1F)Nc1cc(Cl)c(OC(F)(F)C(F)F)c(Cl)c1`, for which the Potency was 0.137 µM (active). In the case of `CCCOCC(=Nc1ccc(Cl)cc1C(F)(F)F)n1ccnc1`, the “activation” value was -8.9% (inactive). The same measure, in the same setting: as for `C[C@]12Cc3nonc3C[C@@H]1CC[C@@H]1[C@@H]2CC[C@@]2(C)[C@H]1CC[C@]2(C)O`, the figure is 1.02% (inactive).

On to `CCOP(=O)(NC(C)C)Oc1ccc(SC)c(C)c1` (stereo not given), for which the Potency is 14.8 µM (active). As for `CC(C)(C)c1ccc(CSc2cnn(C(C)(C)C)c(=O)c2Cl)cc1`, the “activation” value is -0.0303% (inactive).

Turning to `COC(=O)N(C(=O)N1CO[C@@]2(C(=O)OC)Cc3cc(Cl)ccc3C2=N1)c1ccc(OC(F)(F)F)cc1`, the “activation” value was -0.452% (inactive). As for `Clc1ccc(COC(Cn2ccnc2)c2ccc(Cl)cc2Cl)cc1` (stereo not given), the “activation” value is -1.71% (inactive). Same read-out and setting: as for `CSCCCN=C=S`, the figure is -1.02% (inactive); as for `CN(C)C1CSSSC1`, 5.88% (inactive); as for `CCCCOCN(C(=O)CCl)c1c(CC)cccc1CC`, -0.0296% (inactive). For `CC(C)(O)c1cnn2c(-c3ccc(F)c(-c4c(F)cccc4C#N)c3)cnc2n1`, the “activation” value is 6.23% (inactive).

Consider `COc1ccc(OC)c(CC(C)N)c1` (stereo not given), for which the “activation” value is 4.89% [at 95 µM] (inactive). Consider `C=CC(=O)OCCCCOC(=O)C=C`, for which the “activation” value is -0.114% (inactive). Still for that read-out and setting: as for `CCCCCCCCCCCCCCCCCCn1cc[n+](C)c1`, the figure is -10.7% (inactive).

Regarding `CC1(C)CC/C(=C/c2ccc(Cl)cc2)C1(O)Cn1cncn1` (stereo not given), the Potency is 8.6 µM (active). On to `[Hg+2].[I-].[I-]`, for which the “activation” value was 4.72% (inactive).

Turning to `FC(Cl)(Cl)Cl`, the “activation” value was 1.65% (inactive). Take `O=[N+]([O-])c1ccc2ccc3cccc4ccc1c2c34`: the “activation” value was 2.51% (inactive). For the molecule `CN(C)C(=S)S`, the Potency entry is “inactive”.

As for `CC(C)[C@H](C(=O)O[C@H](C#N)c1cccc(Oc2ccccc2)c1)c1ccc(Cl)cc1`, the “activation” value is 0.692% (inactive). `CC(=O)[O-].CC(=O)[O-].O.O.[Cd+2]`: the “activation” value is -4.01% (inactive). For `[Cd+2].[Cl-].[Cl-]`, the Potency entry is “inactive”. On to `[Cl][Sb]([Cl])[Cl]`, for which the “activation” value is -0.506% (inactive).
